Rows were chosen to be rich in hits. Some 4% of all compounds tested hit in one or more screens of this group.
D1 potentiator = potentiators of human D1 dopamine receptor | P21728 | HEK293 TREx D1 cells, calcium flux, dopamine EC20 potentiation | potentiation, % at 10 µM | hit rate 0.036% among 360,000; in the data active = potentiation above about 30%; note: 0% is about no effect
Target sequence (P21728 whole entry, looked up): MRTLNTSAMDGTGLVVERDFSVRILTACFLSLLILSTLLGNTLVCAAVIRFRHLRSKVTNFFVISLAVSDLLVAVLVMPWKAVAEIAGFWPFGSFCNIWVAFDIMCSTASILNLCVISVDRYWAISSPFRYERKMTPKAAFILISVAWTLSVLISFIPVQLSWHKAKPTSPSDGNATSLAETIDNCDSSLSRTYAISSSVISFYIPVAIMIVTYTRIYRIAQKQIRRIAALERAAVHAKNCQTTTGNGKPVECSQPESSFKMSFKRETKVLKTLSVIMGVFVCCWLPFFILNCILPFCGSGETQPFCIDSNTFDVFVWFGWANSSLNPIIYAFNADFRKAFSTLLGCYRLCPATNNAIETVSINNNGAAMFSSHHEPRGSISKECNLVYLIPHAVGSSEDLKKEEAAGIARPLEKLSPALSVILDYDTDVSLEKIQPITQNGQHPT
D1 agonist = agonists of human D1 dopamine receptor; HEK293 T-REx D1 cells, calcium flux, agonist mode; hit rate 1% among 360,000; AID 504660; activation, % at 2 µM; note: 0% is about no effect
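Agonism was scored from calcium flux recorded over 180 s (1 read/s) after pintool compound addition, following a 10-cycle baseline. Cells were inducible force-coupled HEK293 TREx D1, plated overnight at 30 C and loaded with no-wash calcium dye.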
GRP78 ERSR act = ER stress response induction in glioma. U87-MG GRP78 promoter luciferase reporter, 16 h. Potency, µM, for inactives: top-dose activation, usual class: activators. hit rate 0.02% among 420,000. AID 602332; active = well fitted activation curve with a large enough effect; note: potency is the fitted concentration of half-maximal effect; series mostly up to about 76 µM; % of control where 0% means no effect; nearly all actives have a fitted effect of over 35% in size
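ERSR induction read as luciferase luminescence (Bright-Glo, 10 min at room temperature) in stably transfected human U87-MG glioma cells exposed to compounds for 16 h, using GRP78 as sensor.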
TRHR ag = activates the human TRH receptor. P34981. TRHR cells, calcium flux fluo-8, FDSS agonist mode. activation, % at 2 µM. hit rate 0.18% among 360,000. AID 493084; note: 0% is about no effect
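TRHR-expressing cells, plated overnight in medium with 10% serum, were loaded with fluo-8 calcium dye at room temperature. After a 10 s baseline, library compound was pin-added and calcium release was recorded kinetically (ex 480/em 530) as agonist response.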
TRHR PAM = TRH receptor (human) allosteric enhancement. TRHR cells, fluo-8 calcium fluorescence, EC20 TRH enhancement. enhancement, % at 2 µM. hit rate 0.66% among 360,000. AID 493056; in the data active = enhancement above about 30%; note: 0% is about no effect
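TRHR-expressing cells loaded with fluo-8 calcium dye were read kinetically (ex 480/em 530) during compound addition, then stimulated with an EC20 of TRH (10 nM final). Enhancement of the Gq-mediated intracellular calcium response was scored.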
D1 antag = blocks dopamine activation of the human D1 receptor; P21728; HEK293 TREx D1 cells, calcium flux, dopamine EC80; stronger effect = lower value; activity change, negative = inhibition, % at 10 µM; hit rate 3.2% among 360,000; AID 504652; in the data active = activity change below about -30%; note: % is set by controls: 0 for no effect and ±100 for the full control effect
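Kinetic fluorescence of a calcium dye serves as the read-out. D1-expressing Hek293 Trex cells, induced overnight at 30 C, are exposed to compound for 180 s before an EC80 dopamine addition, then read 180 s further.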
Starred values were filed as active, the others as inactive; ? = inconclusive; nt = no result given. Cut-off read from the data, not from the text of the source, unless noted: active = activation above about 30%; inactive = the rest.

SMILES	D1 potentiator	D1 agonist	GRP78 ERSR act	TRHR ag	TRHR PAM	D1 antag
CCCNC(=O)NC(=O)COc1ccc(-c2ccc(C#N)cc2)cc1	2.9	0.2	-0.8%	0.5	-1.3	-5.2
Cn1cccc1CNC(=S)Nc1ccccc1F	-7.5	1.2	-0.3%	0.4	0.1	-7.9
c1ccc(Cn2c[n+](Cc3ccccc3)cn2)cc1	7.2	3.3	-4.5%	0.0	-2.5	6.1
CN1CCN(c2ccc(NC(=O)c3ccc(Br)o3)cc2)CC1	-10.1	3.9	-9.2%	0.3	-14.1	-41.3*
Cc1nc(-c2ccccc2)sc1C1(C)CC(c2cccc([N+](=O)[O-])c2)=NO1 (configuration not stated)	-0.9	2.3	-2.7%	1.3	-5.7	-41.9*
O=C1c2ccccc2C(=O)N1Cc1nc(-c2ccccn2)no1	-8.9	0.6	1.9%	-0.6	-6.6	-4.5
Cc1ccc(-n2nc3c(=O)n(CC(=O)NCCC(C)C)nc(C)c3c2C)cc1	-0.7	2.2	-2.9%	-1.1	6.6	12.8
O=C(Nc1ccc(N2CCOCC2)c(Cl)c1)c1ccc(Cl)cc1	-5.0	13.6	2.4%	-0.2	-9.0	-30.6*
O=C(COC(=O)c1ccc(Br)c(S(=O)(=O)N2CCOCC2)c1)NCCc1ccccc1	nt	nt	-4.9%	nt	nt	nt
CC(=O)Nc1ccc(NC(=O)c2ccc(-c3ccccc3Cl)o2)cc1	-6.3	3.9	-4.9%	0.4	33.1*	6.3
Clc1ccc(CN2C3=NCCCN3c3ccccc32)cc1	-9.2	71.6*	-2.2%	-0.2	3.0	-60.3*
COc1ccc(NS(=O)(=O)c2cccc3cccnc23)cc1Cl	-3.5	10.0	8.9%	-0.9	12.2	-8.6
Cc1nc2sc(C(N)=O)c(N)c2c2c1CCCC2	-2.9	4.3	-3.9%	-2.9	-1.6	-30.1*
COc1cc(O)c(C(CCN2CCN(c3ccccc3)CC2)c2ccc3c(c2)OCO3)c(OC)c1 (configuration not stated)	-13.1	1.2	-1.8%	-0.6	4.3	-76.3*
CN(C)C(CNC(=O)c1cc(S(=O)(=O)N(C)c2ccccc2)ccc1Cl)c1cccs1 (configuration not stated)	-8.2	11.6	-3.2%	-0.3	-5.9	-44.0*
COc1ccc(C(=O)Nc2ccc(S(=O)(=O)N3CCN(C)CC3)cc2)cc1	nt	nt	-4.0%	nt	nt	nt
Cc1c(O)cc2c(c1O)C(=O)CC(c1ccccc1)O2 (configuration not stated)	-1.1	0.0	28.2µM*	0.0	0.1	-5.8
O=C(NCc1nc(-c2ccc(C(F)(F)F)cc2)no1)Nc1ccc(OC(F)(F)F)cc1	-9.3	10.4	-1.7%	1.6	-0.8	-36.7*
Cc1cccc(C(=O)NNC(=S)NC(=O)c2cccs2)c1	-8.5	75.7*	?	20.3	-7.2	-5.8
COc1ccccc1NC(=O)Nc1ccc(N2CCOCC2)cc1	0.3	-0.8	1.8%	0.5	6.9	-42.6*
O=C1C(c2ccc(F)cc2)N(Cc2ccccc2Cl)C(=O)CN1C1CCCCC1 (configuration not stated)	-0.7	-2.2	-1.3%	-0.6	-2.2	-42.4*
O=C(C1=C[C@H](C2CC2)C[C@H](OCCCCO)O1)N1CCN(Cc2ccc3c(c2)OCO3)CC1	-5.0	-3.7	-2.7%	5.1	-3.4	-3.9
CCOC(=O)c1c(C)oc2nc(C)nc(NCc3ccccc3OCC)c12	7.7	2.4	-2.1%	-1.3	43.2*	4.0
O=C(c1ccccc1)N1CCN(C(=O)c2cc3ccccc3o2)CC1	-0.5	0.3	-2.9%	-0.1	-3.4	2.6
O=C(c1ccc(N2CCCCC2)c([N+](=O)[O-])c1)N1CCN(c2ccccn2)CC1	-3.1	-2.3	-2.0%	-0.1	-6.5	-25.6
COC(=O)c1cn(CC(=O)N2CCCCC2C)c2ccccc12 (configuration not stated)	-9.4	1.4	2.0%	-0.4	-2.4	22.2

Screens deposited in PubChem by National Center for Advancing Translational Sciences (NCATS).
